This note sets out measurements from PubChem BioAssay AID624331 (National Center for Advancing Translational Sciences (NCATS), 2012).

Inconclusive results are not listed. Where a call stands in place of a potency, no number is given. Calls of active or inactive are those of the source. Calls follow the shape of the dose curve; as a rule, active = well fitted activation curve with a large enough effect; inconclusive = small, poorly fitted or top-dose-only effect; inactive = no such curve, though single readings can be large or run the other way.
Potency is read from the fitted curve at half-maximal effect.

The nature of this assay: qHTS assay for re-activators of p53 using a Luc reporter: Hit Validation with no p53 Expressed. To be noted: p53-null cells, luciferase reporter counter-screen; series mostly up to 46.1 µM. In short, it runs like this:
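Without p53 expression, cells (1000/well, Opti-MEM + 10% FBS) were exposed 24 h at 37 deg C to compounds in a 1:5 series from 10 mM stock (top 46.1 µM in well). Luminescent signal read 10 min after Amplite addition; actives flag unspecific activation.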
On to `Cc1ccc(-c2nnc(SCc3ccccc3F)o2)cc1`, for which the Potency entry was “inactive”.

As for `CN=c1scc(-c2cccs2)n1/N=C/c1ccc(O)c(O)c1O`, the Potency result is “inactive”.

In the case of `O=C(COc1ccccc1Cl)Nc1ccc(Cl)cn1`, the Potency result was “inactive”.

Turning to `Cc1ccc(/C=C2\SC(=S)N(CCCC(=O)Nc3nccs3)C2=O)cc1`, the Potency entry is “inactive”.

As to `CCN(CC)C(=O)CSc1ncnc2c(-c3cccs3)nsc12`, the Potency result was “inactive”.

For `Cc1nn(-c2ccccc2)c(N2CCCC2)c1/C=N/NC(=O)c1cc(-c2ccccc2)nc2ccccc12`, the Potency entry was “inactive”.

On to `CCN(CC)CCn1c(SCC(=O)Nc2ccc3c(c2)CCC3)nc2ccccc2c1=O`, for which the Potency was 8.2 µM (active).

For `Cc1ccc(C(=O)Nc2ccc(Cl)cn2)cc1`, the Potency result was “inactive”.

Regarding `N#Cc1ccccc1NC(=O)c1cccc(COc2ccc(Cl)cc2Cl)c1`, the Potency was 0.116 µM (active).

For `CCCS(=O)(=O)N1CCC(C(=O)NCCN(CC)c2ccccc2)CC1`, the Potency result is “inactive”.

Take `O=C(NCCOc1ccccc1F)c1cc(F)c(F)cc1Cl`: the Potency result was “inactive”.

Turning to `Cc1ccc(C2=CC(c3ccc(N(C)C)cc3)n3nnnc3N2)cc1` (stereo unspecified), the Potency result was “inactive”.

As to `COCc1[nH]nc2c1C(c1cccc(OC)c1)C(C#N)=C(N)O2` (stereo unspecified), the Potency entry is “inactive”.

As to `O=c1cc(-c2ccc3c(c2)OCCO3)oc2ccc(Cl)cc12`, the Potency result was “inactive”.

Take `Cc1ccc(NC(=S)NCC2CCCO2)c(OC(F)F)c1` (stereo unspecified): the Potency entry is “inactive”.

For the molecule `O=[N+]([O-])c1cccc(NC(=S)N2CCc3ccccc32)c1`, the Potency entry is “inactive”.

In the case of `Cc1ccc(S(=O)(=O)NCCOc2nc(N(C)C)nc(N3CCOCC3)n2)cc1`, the Potency entry was “inactive”.

On to `C=CCSC1=N/C(=C\c2cc(OCC)c(OC(C)=O)c([N+](=O)[O-])c2)C(=O)S1`, for which the Potency result was “inactive”.

As to `COc1ccccc1N=Nc1[nH]c2ccc(C)cc2c1O`, the Potency entry is “inactive”.

Turning to `Cc1ccc(OC(=O)c2cccc(S(=O)(=O)N3CCCC3)c2)c(-n2nc3ccccc3n2)c1`, the Potency entry is “inactive”.

Consider `CCOc1cccc(-c2c(C(=O)N/N=C(\C)c3ccccn3)nnn2-c2nonc2N)c1`, for which the Potency entry was “inactive”.
